From PubChem BioAssay
SENP6 block: SENP6 protease inhibitors, primary screen, biochemical, luminescence, uHTS; Sentrin-specific protease 6 (Homo sapiens), Q9GZR1; Recombinant SENP6 catalytic domain, aminoluciferin luminescence; inhibition, % at 10 µM; 1.8% of 330,000 active;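 active means inhibition above about 50% at the single tested dose, limit read from the data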;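 further: plate controls were DMSO wells with enzyme for no effect and DMSO wells lacking enzyme for full effect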
Target sequence (Q9GZR1 628-1112 limits assumed): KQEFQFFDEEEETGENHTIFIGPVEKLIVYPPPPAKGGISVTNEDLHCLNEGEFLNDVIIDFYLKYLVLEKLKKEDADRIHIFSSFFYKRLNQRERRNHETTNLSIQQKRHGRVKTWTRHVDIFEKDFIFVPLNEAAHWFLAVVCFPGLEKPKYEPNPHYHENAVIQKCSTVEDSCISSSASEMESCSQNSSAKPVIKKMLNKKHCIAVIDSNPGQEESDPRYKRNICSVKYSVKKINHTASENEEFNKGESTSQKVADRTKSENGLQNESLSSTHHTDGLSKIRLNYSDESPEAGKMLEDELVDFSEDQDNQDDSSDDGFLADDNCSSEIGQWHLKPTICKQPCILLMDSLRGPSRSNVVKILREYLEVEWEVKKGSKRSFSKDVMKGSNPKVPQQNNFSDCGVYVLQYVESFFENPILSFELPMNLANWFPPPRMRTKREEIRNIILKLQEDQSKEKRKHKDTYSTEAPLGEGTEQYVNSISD
SENP7 block: SENP7 protease inhibitors, primary screen, biochemical, luminescence, uHTS | Sentrin-specific protease 7 (Homo sapiens), Q9BQF6 | recombinant SENP7, Z-RLRGG-aminoluciferin luminescence, 40 min | inhibition, % at 5 µM | 1.5% of 330,000 active;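 active means inhibition above about 50% at the single test dose, limit read from the data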;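 further: plate controls were DMSO with enzyme for no effect and no enzyme buffer wells for full effect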
SENP8 block-1: human SENP8 protease inhibitors, primary screen, biochemical, fluorescence, Nedd8 protein substrate, uHTS; Sentrin-specific protease 8 (Homo sapiens), Q96LD8; recombinant SENP8; inhibition, % at 20 µM; 0.64% of 360,000 active; AID 602440, 2012; in the data active means inhibition mostly above about 40%, no sharp cut-off; inactive means mostly below about 27%
SENP8 block-2: SENP8 protease inhibitors, primary screen, biochemical, luminescence; Sentrin-specific protease 8 (Homo sapiens), Q96LD8; purified SENP8, Z-RLRGG-aminoluciferin cleavage; inhibition, % at 10 µM; 1.2% of 330,000 active; in the data active means inhibition above about 50%
HSP90 inh: HSP90 inhibitors, primary screen, cell lysate, luminescence. 0.91% of 290,000 active. Heat shock protein HSP 90 (rabbit reticulocyte lysate; luciferase refolding). inhibition, % at 5.6 µM. Rabbit reticulocyte lysate, luciferase refolding luminescence, 3 h. AID 1789, 2009;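 active means inhibition above the screen-wide mean plus 3 SD, computed separately per campaign, cut at about 16% in these data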;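 further: 0% = DMSO wells and 100% = 60 µM geldanamycin wells; inhibitors lower the luminescence because luciferase stays unfolded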
Platelet DG rel: inhibitors of platelet dense granule secretion, primary screen, cell-based, MLPCN, human platelets; human platelet-rich plasma, SFLLRN dense granule ATP release, luminescence; inhibition, %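 (compounds screened at 7.5 µM in platelet-rich plasma)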; 0.22% of 300,000 active;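 active means mean replicate score, as percent of positive control, at or above 50; inconclusive means mean below 50 but at least one replicate at or above 50; inactive means mean and every replicate below 50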
SENP8 inh conf: human SENP8 protease inhibitors, confirmation, biochemical, Nedd8 protein substrate, single concentration; 15% of 1,400 active; AID 624319, 2012; shares compounds with SENP8 block-1; purified SENP8, Nedd8-AMC/pro-Nedd8 cleavage fluorescence, 30 min; inhibition, % at 25 µM; in the data active means inhibition mostly above about 39%, no sharp cut-off; inactive means mostly below about 34%
An asterisk follows results filed as active; ? = inconclusive; · = no result shown. A selection: hits, their analogues and other compounds. The true share with any hit is near 2.8%.

SMILES	SENP6 block	SENP7 block	SENP8 block-1	SENP8 block-2	HSP90 inh	Platelet DG rel	SENP8 inh conf
O=C(CCCCCNC(=O)N1CCn2c1nc1ccccc12)N[C@@H](Cc1ccccc1)C(=O)O	2	2	47*	4	5	-10	12
Cc1occc1C(=O)N1CCCC(N2CCN(c3cccc(Cl)c3)CC2)C1 (stereo not given)	-6	14	6	-12	-3	-3	·
COC(=O)c1ccc(NC(=O)C2CCCN2S(=O)(=O)c2ccc(OC)cc2)cc1 (stereo not given)	-4	1	41*	4	-2	-6	16
C#CCOCCOCCOCCNc1nc(N2CCN(C(=O)[C@H](CCCCN)n3cc(CN)nn3)CC2)nc(N2CCN(C(=O)[C@H](CCCCN)n3cc([C@@H](N)CC(N)=O)nn3)CC2)n1	·	·	40*	·	·	·	34
COC(=O)/C(=C/Nc1ccc(O)cc1)[N+](=O)[O-]	-6	18	74*	-31	-2	2	17
CCOC(=O)N1CCC(Nc2ccc(N3C(=O)C4CCCCC4C3=O)cc2[N+](=O)[O-])CC1 (stereo not given)	-22	8	38*	1	-1	-6	22
CN(C)c1ccc([N+](=O)[O-])cc1C(=O)O	-7	-6	8	-6	-1	-6	·
COc1cccc(NC(=S)NN=C2CCC(C(C)(C)C)CC2)c1 (stereo not given)	7	-10	47*	-4	2	-6	10
O=C(CCNC(=O)c1ccccc1Cl)Nc1ccc2c(c1)OCO2	-4	-2	11	-6	2	-3	·
Cc1ccc(C(=O)N2CCCC(C(=O)Nc3cccc(-c4ccc(F)cc4)c3)C2)cn1 (stereo not given)	-9	-1	19	6	-2	-16	·
CCOc1ccc(N=C(C)c2ccccc2O)cc1	-20	4	42*	-12	-5	-2	17
COc1ccc(C(=O)COc2ccc(C)cc2NC(C)=O)cc1	-2	-7	41*	-2	-2	-1	8
CC(NC(=O)c1cccc(S(=O)(=O)N2CCCCCC2)c1)c1ccccc1 (stereo not given)	7	-2	11	0	·	·	·
COc1ccc(Cl)cc1NC(=O)CN1C(=O)NC(Cc2c[nH]c3ccccc23)C1=O (stereo not given)	-1	1	12	-6	·	·	·
O=C(NCCN1CCc2ccccc2C1)Nc1ccc(F)cc1	-4	-12	26	-13	-6	-1	·
COc1ccc(/C(C)=N/N2CCCCC2)c(O)c1	-8	8	13	-3	2	8	·
COc1ccc(/C=N/NS(=O)(=O)c2ccccc2)cc1OC(=O)c1ccc(C)cc1	-3	-3	41*	-4	0	-17	28
C/C(=C\C(=O)c1ccccc1)Nc1ccc(O)cc1	9	17	84*	-5	8	5	16
CC(C)c1ccc(OCC(=O)Nc2ccc3oc(=O)ccc3c2)cc1	-12	-2	-62	-2	2	-1	·
COC(=O)c1cc(NC(=O)c2ccoc2C)cc(C(=O)OC)c1	-8	0	-8	0	-3	-3	·
COc1c(/C=N/Nc2ccc([N+](=O)[O-])cc2[N+](=O)[O-])c(C)nn1-c1ccccc1	1	7	62*	1	0	4	24
COc1cc(C)c(S(=O)(=O)NCc2cccs2)cc1C	-13	14	41*	-10	1	1	11
COc1ccc(-c2cc(=O)n(CCC#N)[nH]2)cc1	22	28	43*	10	65*	6	40
Oc1[nH]c2ccccc2c1N=Nc1ccccc1Cl	·	·	22	·	·	·	·
CC1(C)CC(=O)C(C=Nc2ccc3[nH]ncc3c2)=C(O)C1	3	5	-104	-4	1	3	·
SMILES	SENP6 block	SENP7 block	SENP8 block-1	SENP8 block-2	HSP90 inh	Platelet DG rel	SENP8 inh conf
Cc1ccc(S(=O)(=O)N[C@H](C(=O)N2CCC(C(=O)N[C@H](C(=O)O)c3ccccc3)CC2)C(C)C)cc1	-7	7	48*	-6	3	-2	11
COC(/C(=N/O)c1ccc(Cl)cc1)c1ccccc1 (stereo not given)	-2	3	12	0	4	3	·
CCc1ccc2c(c1)c1nnc(NN)nc1n2C	13	-6	64*	6	-1	19	-4
CC(C)(C)c1cc(C(=O)NNc2cccc(Cl)c2)n(Cc2ccccc2)n1	-8	-6	43*	-4	1	2	20
CCOc1ccc(NS(=O)(=O)c2ccc(C(=O)N(C)CC(=O)Nc3ccccc3Br)cc2)cc1	·	·	13	·	·	·	·
CC(C)C(=O)NS(=O)(=O)c1ccc(N)cc1	1	1	47*	-2	2	8	11
CCn1cc(/C=C(\NC(=O)c2ccccc2OC)C(=O)NCCN2CCOCC2)c2ccccc21	·	·	-7	·	·	·	·
O=C(Cc1cccc(NC(=O)C2CCCN(C(=O)C3CCCC3)C2)c1)Nc1cccc(C(=O)N2CCOCC2)c1 (stereo not given)	·	·	9	·	·	·	·
Cc1cc(C)n(-c2cc(N3CCN(C(=O)c4ccccc4C)CC3)ccc2[N+](=O)[O-])n1	-20	-4	53*	1	-3	-4	23
O=C(CN1C(=O)S/C(=C\C=C\c2ccccc2)C1=O)Nc1ccccc1C(=O)O	-15	-6	-37	-4	5	0	·
C=CCN1C(=O)N(CC=C)c2cccc3cccc1c23	3	9	11	3	-1	2	·
O=C1CCC(C(=O)O)N1 (stereo not given)	-16	-2	52*	3	-2	-2	17
CCN(C(=O)CSc1nnnn1C)C1CCS(=O)(=O)C1 (stereo not given)	6	-1	16	7	·	·	·
Cc1cc(C(=O)N/N=C/c2cccnc2)c(C)o1	-8	6	41*	1	2	9	12
O=C(OCC(=O)N1CCc2ccccc2C1)c1cc(=O)[nH]c2ccccc12	-25	7	-175	0	0	-1	·
C(=N\NC(=Nc1ccccc1)c1ccccn1)/c1ccccn1	0	0	40*	4	-1	-3	3
CCOc1cc(/C=C2/C(=O)N(c3ccccc3)N=C2C)ccc1OC(=O)c1cccs1	20	18	38	-6	11	5	·
COc1ccc(-c2csc(N3CCSCC3)n2)cc1	-30	-2	11	-4	0	-3	·
COc1ccccc1Cn1nnc2c(=O)[nH]c(C3CCN(C(=O)c4ccc(F)cc4)CC3)nc21	8	-1	53*	2	1	11	8
